Calls of active or inactive are those of the source.

Assay [1] in a line: small molecules captured by biotinylated probe aFSTL3 – biochemical, small-molecule microarray, fluorescence 635/667, stem cell growth factor project, primary screen (AID 1064).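 Also: measures binding of the biotinylated anti-FSTL3 antibody to printed compounds.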 Conditions: higher = more signal.
Assay [2] is described as follows: binders from COS7 lysate, DM2A8 probe, primary screen, torsin A project, cell lysate, small-molecule microarray, fluorescence 635/667 (AID 1065). Conditions: higher = more signal, COS7 lysate expressing mutant human TOR1A.
Assay [3] is described as follows: small molecules captured by biotinylated probe aFGF2 – biochemical, small-molecule microarray, fluorescence 635/667, stem cell growth factor project, primary screen (AID 1067).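 Also: measures binding of biotinylated aFGF2 protein to printed compounds on slides; z-score merges feature fluorescence and signal-to-noise across triplicate slides.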 Conditions: higher = more signal.
Assay [4] in a line: small molecules captured by biotinylated probe aFGF10 – biochemical, small-molecule microarray, fluorescence 635/667, stem cell growth factor project, primary screen (AID 1071).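 Also: score merges 667 nm spot intensity and signal to noise from triplicate slides.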 Conditions: higher = more signal.
Assay [5] has as its target Neurogenic locus notch homolog protein 2 (Homo sapiens) (UniProt Q04721). Kind of assay: small molecules binding Notch2 protein – biochemical, small-molecule microarray, 635 nm fluorescence, stem cell growth factors, primary screen (AID 1073). Conditions: higher = more signal.
The target in assay [6] is Pro-neuregulin-1, membrane-bound isoform (Homo sapiens) (UniProt Q02297). Description: small molecules binding neuregulin-1 protein – biochemical, small-molecule microarray, fluorescence 635/667, psychiatric disease protein project, primary screen (AID 1075).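 Also: score combines 667 nm spot fluorescence with signal to noise.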 The settings on record: NRG1 binding, 635 nm fluorescence, higher = more signal.
For assay [7], the system named is Neuregulin-1 EGF-like domain. Description: small molecules binding NRG1 EGF domain – biochemical, small-molecule microarray, 635 nm fluorescence, primary screen (AID 1081).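 Also: binding of the protein to compounds printed on small-molecule microarray slides.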 Conditions: higher = more signal.
The nature of assay [8]: FRG1 expression reporter modulators in myotubes – cell-based, C2C12 myotubes, firefly/Renilla luciferase, luminescence, FRG1 inhibition for FSHD, primary screen (AID 1084). Conditions: FRG1 promoter luciferase, higher = more signal, called active from +8 up or from −8 down.
Assay [9] can be described thus: small molecules captured by biotinylated probe aFST – biochemical, small-molecule microarray, fluorescence 635/667, stem cell growth factor project, primary screen (AID 1086).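 Also: score merges 667 nm fluorescence with signal-to-noise of each printed compound spot.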 Conditions: higher = more signal.
Assay [10] can be described thus: binders of probe aHhip on microarray, primary screen, stem cell growth factor project, biochemical, small-molecule microarray, fluorescence 635/667 (AID 1087).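 Also: score merges spot fluorescence at 667nm with spot signal to noise ratio.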 The settings on record: higher = more signal.
Assay [11] relates to PRMT1 (protein arginine N-methyltransferase 1). Description: small molecules binding arginine methyltransferase PRMT1 – biochemical, small-molecule microarray, 635 nm fluorescence, primary screen (AID 1088).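 Also: binding of Prmt1 protein to compounds spotted on small-molecule microarray slides.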 The settings on record: higher = more signal.
The nature of assay [12]: growth effects on S. cerevisiae YJM789 – YJM789 clinical isolate, OD600, 24 h, basal, primary screen (AID 1089).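 Also: growth of clinical yeast isolate S. cerevisiae YJM 789 seeded 1000 cells per well; test concentration not given here.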 Conditions: higher = more signal, called active from +8 up or from −8 down.
The nature of assay [13]: S. pombe growth modifiers, basal conditions – strain 972, OD600, 24 h, no modulator, primary screen (AID 1090).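 Also: basal condition with compound alone and no growth modifier present; test concentration not given here.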 Conditions: S. pombe 972 growth, higher = more signal, called active from +8 up or from −8 down.
Assay [14] in a line: budding yeast growth modifiers under rapamycin – strain BY4716, OD600, 96 h, primary screen (AID 1091). Also: test concentration not given here. Conditions: S. cerevisiae BY4716 + rapamycin, higher = more signal, called active from +8 up or from −8 down.
For assay [15], the target named is Torsin-1A-interacting protein 2 (Homo sapiens) (UniProt Q8NFQ8). Kind of assay: small molecules binding lysate-expressed LULL1 – cell lysate, human LULL1 lysate, 635/667 nm fluorescence, primary screen (AID 1092).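 Also: score merges per-feature 667 nm fluorescence with signal-to-noise.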 The settings on record: small-molecule microarray, hLULL1 lysate binding, 635 nm fluorescence; higher = more signal.
Assay [16] is described as follows: optical density change of DRC41 E. coli – strain DRC41, OD650, 24 h, E. coli filamentation project, primary screen (AID 1093).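 Also: MC1000 strain lacking acrAB efflux and sulA so SOS filamentation is blocked; test concentration not given here.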 Conditions: E. coli DRC41 growth, higher = more signal, called active from +8 up or from −8 down.
A short description of assay [17]: probe aLefty2 binding to arrayed compounds – biochemical, biotinylated probe, 635/667 nm fluorescence, primary screen (AID 1094).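 Also: score merges spot fluorescence near 667 nm with spot signal-to-noise ratio.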 Conditions: small-molecule microarray, higher = more signal.
For assay [18], the system named is Noggin (protein binding on small-molecule microarray). Description: small molecules binding Noggin protein – biochemical, 635/667 nm fluorescence, primary screen (AID 1095).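 Also: score merges 667 nm feature fluorescence with signal to noise over triplicate slides.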 Conditions: 635 nm fluorescence, higher = more signal.
Assay [19] addresses Neurogenic locus notch homolog protein 3 (Homo sapiens) (UniProt Q9UM47). Kind of assay: small molecules binding NOTCH3 protein – biochemical, 635/667 nm fluorescence, primary screen (AID 1096). Conditions: small-molecule microarray, 635 nm fluorescence, higher = more signal.
Assay [20] is described as follows: probe aEGFR binding to arrayed compounds – biochemical, biotinylated probe, 635/667 nm fluorescence, primary screen (AID 1097).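 Also: probe is a biotinylated anti-EGFR antibody binding compounds printed on slides; score combines fluorescence near 667 nm and signal to noise of each spot.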 Conditions: small-molecule microarray, higher = more signal.

Neurogenic locus notch homolog protein 3 (Homo sapiens), sequence (Q9UM47 whole entry, looked up): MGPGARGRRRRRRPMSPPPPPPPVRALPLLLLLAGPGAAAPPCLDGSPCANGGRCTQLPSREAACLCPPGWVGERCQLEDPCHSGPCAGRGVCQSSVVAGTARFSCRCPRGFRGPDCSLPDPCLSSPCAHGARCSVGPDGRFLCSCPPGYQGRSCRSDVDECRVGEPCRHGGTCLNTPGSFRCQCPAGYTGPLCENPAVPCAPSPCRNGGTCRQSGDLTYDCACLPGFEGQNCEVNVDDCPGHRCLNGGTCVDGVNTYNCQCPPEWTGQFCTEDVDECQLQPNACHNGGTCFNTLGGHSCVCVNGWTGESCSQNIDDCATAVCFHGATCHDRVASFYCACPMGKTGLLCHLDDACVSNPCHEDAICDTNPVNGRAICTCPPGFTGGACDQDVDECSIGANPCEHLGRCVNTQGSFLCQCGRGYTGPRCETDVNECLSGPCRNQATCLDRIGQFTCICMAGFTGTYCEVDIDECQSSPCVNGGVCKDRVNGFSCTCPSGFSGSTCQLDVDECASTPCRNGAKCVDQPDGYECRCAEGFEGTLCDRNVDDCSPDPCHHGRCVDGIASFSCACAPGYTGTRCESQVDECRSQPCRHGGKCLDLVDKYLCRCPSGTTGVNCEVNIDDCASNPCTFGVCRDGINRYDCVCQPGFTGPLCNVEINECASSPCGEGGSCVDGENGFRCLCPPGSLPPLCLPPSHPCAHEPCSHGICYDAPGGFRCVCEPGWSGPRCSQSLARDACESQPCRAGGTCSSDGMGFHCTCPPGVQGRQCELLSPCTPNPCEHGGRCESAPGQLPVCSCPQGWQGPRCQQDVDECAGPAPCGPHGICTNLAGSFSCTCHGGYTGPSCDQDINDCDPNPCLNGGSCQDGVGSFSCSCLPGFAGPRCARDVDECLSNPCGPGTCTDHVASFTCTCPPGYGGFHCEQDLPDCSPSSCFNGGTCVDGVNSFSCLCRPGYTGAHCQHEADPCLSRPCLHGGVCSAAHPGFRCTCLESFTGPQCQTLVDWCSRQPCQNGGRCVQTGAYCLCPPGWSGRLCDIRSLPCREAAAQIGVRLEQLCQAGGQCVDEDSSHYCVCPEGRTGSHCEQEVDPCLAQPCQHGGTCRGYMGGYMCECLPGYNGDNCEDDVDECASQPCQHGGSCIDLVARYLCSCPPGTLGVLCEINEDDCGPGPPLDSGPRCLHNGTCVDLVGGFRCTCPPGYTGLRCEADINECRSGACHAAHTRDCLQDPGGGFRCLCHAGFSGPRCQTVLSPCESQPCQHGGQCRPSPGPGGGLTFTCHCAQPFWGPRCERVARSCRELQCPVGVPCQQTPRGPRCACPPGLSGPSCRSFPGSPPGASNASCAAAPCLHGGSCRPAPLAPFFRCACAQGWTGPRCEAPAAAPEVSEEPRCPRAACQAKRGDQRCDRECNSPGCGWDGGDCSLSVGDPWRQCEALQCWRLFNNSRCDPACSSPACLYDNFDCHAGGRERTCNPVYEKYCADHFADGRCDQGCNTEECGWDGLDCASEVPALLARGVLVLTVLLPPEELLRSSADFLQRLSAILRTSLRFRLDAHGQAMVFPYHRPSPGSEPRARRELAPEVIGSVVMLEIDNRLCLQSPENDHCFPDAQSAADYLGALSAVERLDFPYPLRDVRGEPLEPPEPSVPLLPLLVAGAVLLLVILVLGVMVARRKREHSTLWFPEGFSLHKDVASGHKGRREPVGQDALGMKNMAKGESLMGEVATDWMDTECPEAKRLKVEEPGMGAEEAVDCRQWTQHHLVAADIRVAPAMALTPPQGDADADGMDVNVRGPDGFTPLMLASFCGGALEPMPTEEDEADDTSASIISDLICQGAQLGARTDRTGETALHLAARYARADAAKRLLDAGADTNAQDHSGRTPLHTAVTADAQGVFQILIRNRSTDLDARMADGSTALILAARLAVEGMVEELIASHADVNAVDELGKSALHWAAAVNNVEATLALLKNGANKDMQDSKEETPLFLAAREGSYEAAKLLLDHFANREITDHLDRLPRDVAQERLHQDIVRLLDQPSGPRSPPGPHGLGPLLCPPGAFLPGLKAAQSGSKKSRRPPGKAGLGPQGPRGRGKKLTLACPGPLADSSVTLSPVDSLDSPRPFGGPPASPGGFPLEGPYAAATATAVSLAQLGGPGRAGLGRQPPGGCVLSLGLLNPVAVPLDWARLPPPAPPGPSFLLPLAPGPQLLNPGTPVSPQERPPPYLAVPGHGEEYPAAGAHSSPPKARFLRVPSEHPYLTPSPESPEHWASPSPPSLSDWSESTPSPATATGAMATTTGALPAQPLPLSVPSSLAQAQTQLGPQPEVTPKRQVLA
Neurogenic locus notch homolog protein 2 (Homo sapiens), sequence (Q04721 whole entry, looked up, canonical isoform): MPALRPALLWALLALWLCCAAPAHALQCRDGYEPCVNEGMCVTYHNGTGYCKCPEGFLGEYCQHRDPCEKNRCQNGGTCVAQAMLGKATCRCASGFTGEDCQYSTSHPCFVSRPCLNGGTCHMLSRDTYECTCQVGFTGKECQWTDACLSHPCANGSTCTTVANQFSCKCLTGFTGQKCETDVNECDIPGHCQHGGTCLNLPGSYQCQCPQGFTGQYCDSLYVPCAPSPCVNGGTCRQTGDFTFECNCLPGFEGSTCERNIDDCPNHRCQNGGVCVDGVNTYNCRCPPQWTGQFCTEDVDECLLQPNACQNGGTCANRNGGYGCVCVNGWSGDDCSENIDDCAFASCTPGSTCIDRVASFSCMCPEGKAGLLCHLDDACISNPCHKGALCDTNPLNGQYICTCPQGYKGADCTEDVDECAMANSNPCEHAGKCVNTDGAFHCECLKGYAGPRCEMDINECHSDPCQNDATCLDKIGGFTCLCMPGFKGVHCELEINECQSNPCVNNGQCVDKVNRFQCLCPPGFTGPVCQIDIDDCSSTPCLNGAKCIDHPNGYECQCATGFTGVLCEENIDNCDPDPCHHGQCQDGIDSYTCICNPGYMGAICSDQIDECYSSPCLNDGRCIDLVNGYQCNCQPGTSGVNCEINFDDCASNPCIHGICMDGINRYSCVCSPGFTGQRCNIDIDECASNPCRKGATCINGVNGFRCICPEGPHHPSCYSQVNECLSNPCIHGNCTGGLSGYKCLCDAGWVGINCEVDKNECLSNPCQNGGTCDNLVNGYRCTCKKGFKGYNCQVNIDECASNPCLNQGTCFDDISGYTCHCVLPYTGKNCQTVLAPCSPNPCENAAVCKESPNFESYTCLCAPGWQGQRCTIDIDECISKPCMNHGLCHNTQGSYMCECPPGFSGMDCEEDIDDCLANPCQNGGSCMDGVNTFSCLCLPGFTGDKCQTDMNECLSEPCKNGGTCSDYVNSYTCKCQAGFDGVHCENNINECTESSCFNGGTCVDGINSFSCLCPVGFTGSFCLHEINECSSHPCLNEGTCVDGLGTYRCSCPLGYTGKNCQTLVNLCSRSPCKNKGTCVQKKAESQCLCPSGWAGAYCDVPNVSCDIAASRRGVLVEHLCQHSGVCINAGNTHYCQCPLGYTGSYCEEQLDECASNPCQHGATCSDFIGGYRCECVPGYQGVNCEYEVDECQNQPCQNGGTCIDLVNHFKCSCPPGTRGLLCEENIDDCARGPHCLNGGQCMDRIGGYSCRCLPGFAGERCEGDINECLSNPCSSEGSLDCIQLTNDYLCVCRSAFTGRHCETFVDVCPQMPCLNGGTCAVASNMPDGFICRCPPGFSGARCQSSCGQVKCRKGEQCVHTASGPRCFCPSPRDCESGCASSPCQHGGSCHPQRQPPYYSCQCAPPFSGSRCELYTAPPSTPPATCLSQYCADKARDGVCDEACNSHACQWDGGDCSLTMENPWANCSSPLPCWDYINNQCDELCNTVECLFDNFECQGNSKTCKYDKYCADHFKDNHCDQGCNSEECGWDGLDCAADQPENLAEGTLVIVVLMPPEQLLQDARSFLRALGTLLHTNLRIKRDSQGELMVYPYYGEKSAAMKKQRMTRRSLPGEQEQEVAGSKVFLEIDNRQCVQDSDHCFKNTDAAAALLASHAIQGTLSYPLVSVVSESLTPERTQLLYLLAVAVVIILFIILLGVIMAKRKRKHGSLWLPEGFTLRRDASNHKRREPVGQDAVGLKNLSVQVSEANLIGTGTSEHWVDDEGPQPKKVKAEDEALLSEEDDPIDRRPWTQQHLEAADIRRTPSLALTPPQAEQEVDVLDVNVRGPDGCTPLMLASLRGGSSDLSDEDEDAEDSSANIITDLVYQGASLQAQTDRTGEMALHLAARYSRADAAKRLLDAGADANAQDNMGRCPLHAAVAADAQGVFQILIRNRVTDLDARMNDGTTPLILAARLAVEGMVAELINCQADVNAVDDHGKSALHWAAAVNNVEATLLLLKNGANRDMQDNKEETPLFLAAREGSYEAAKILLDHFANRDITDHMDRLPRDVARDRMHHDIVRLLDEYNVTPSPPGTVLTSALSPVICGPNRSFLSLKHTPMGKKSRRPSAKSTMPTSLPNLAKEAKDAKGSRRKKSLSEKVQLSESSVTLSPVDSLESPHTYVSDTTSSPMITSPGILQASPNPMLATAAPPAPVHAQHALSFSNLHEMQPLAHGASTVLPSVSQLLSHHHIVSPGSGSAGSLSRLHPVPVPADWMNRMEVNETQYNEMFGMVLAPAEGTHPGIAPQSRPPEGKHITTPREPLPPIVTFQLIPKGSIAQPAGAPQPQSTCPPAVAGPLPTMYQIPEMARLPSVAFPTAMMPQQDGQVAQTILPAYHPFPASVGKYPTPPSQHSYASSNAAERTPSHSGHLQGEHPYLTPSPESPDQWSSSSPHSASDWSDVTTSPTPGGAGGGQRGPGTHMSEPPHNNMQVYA

`CCCC[C@@H]1C[C@H]1[C@@H](NC(=O)Cc1ccccc1)c1ccc(-c2ccccc2)cc1`: the composite z-score is -0.153 in [1]; 0.0056 in assay [2]; -0.0064 in [3]; -0.165 in assay [4]; 0.61 in assay [5]; 0.212 in assay [6]. Further, the composite z-score in assay [7] is 0.386; in assay [9], 0.482; in assay [10], -0.0237; in assay [11], 0.0706; in assay [15] it was 2.94; in assay [17] it was -0.0204. The composite z-score in assay [18] is -0.219; in assay [19], 0.0419; in assay [20], -0.125. For the same molecule, the z-score in assay [8] is 0.0529 (inactive); in [12], 0.341 (inactive); in assay [13] it was 0.373 (inactive); in assay [14], -0.116 (inactive); in assay [16], -0.255 (inactive).
As to `Cn1cccc1C(O)C1C=CC2C(=O)NC(=O)C2N1Nc1ccc(Cl)cc1Cl` (stereo not given), the composite z-score in assay [1] was 0.435; in [2], 0.263; in assay [3], 0.167; in assay [4], 0.68; in assay [5], 1.68; in assay [6] it was 2.04. Further, the composite z-score in assay [7] amounted to 1.15; in assay [9], 1.92; in assay [10], 0.107; in assay [11], 1.04; in assay [15], 3.52; in assay [17], 0.673. Further, the composite z-score in [18] is 0.405; in assay [19], 1.05; in assay [20] it was 0.0201. Besides, the z-score in [8] was 0.978 (inactive); in assay [12], -0.477 (inactive); in assay [13], -1.81 (inactive); in assay [14] it was -0.356 (inactive); in assay [16] it was -2.82 (inactive).
In the case of `CCOC(=O)C[C@H]1[C@H](OC(=O)c2cc3ccccc3oc2=O)[C@@H](NC(=O)c2ccc(-c3ccccc3)cc2)c2cc(OCCCO)ccc2N1C(=O)c1ccccc1`, the composite z-score in [1] is -0.561; in assay [2], 1.07; in assay [3], 0.0407; in assay [4], 0.731; in assay [5] it was 1.36; in assay [6], 0.687. Moreover, the composite z-score in assay [7] was 1.31; in assay [9], 0.497; in assay [10], 0.102; in assay [11], 1.02; in assay [15], 1.21; in assay [17] it was -0.0367. Moreover, the results for the composite z-score in assay [18], in [19] and in [20] were 1.68, 1.09 and 0.0526, respectively. Further, the z-score in [8] was 0.335 (inactive); in assay [12] it was 0.11 (inactive); in assay [13], -1.64 (inactive); in assay [14] it was 0.117 (inactive); in assay [16], 1.56 (inactive).
On to `COC(=O)[C@@]1(Cc2ccc(OC)cc2)[C@@H]2C(=CC(=O)[C@H]2CC(=O)C(=O)N(C)C)CN1C(=O)c1ccccc1`, for which the composite z-score in [1] is 0.928; in assay [2], -0.262; in [3], 0.0921; in assay [4], 0.582; in [5] it was 1.77; in [6], 1.39. The composite z-score in assay [7] turned out to be 1.18; in [9] it was 1.97; in [10] it was 0.177; in assay [11], 0.464; in assay [15], 3.54; in [17], 0.413. The composite z-score in assay [18] is -0.343; in assay [19], 1.03; in [20] it was 0.0364. In addition, the z-score in assay [8] is 1.46 (inactive); in assay [12] it was 0.244 (inactive); in assay [13] it was 0.693 (inactive); in assay [14], 2.88 (inactive); in assay [16], -1.08 (inactive).
As to `C=C(/C(=C/C[C@@H](OC(C)=O)c1cccc(OCCO)c1)c1cc(C(=O)OC)ccc1OC)C(C)C`, the composite z-score in assay [1] was -0.367; in assay [2], 1.11; in [3], -0.0799; in assay [4], 0.451; in assay [5], -0.114; in assay [6], -0.202. For the same molecule, the composite z-score in assay [7] was determined as 0.938; in [9], 0.313; in assay [10], 0.0373; in [11] it was 1.07; in assay [15] it was 1.69; in assay [17], 0.0347. The results for the composite z-score in assay [18], in assay [19] and in [20] were 0.575, 0.666 and -0.0987, respectively. In addition, the z-score in [8] was 0.608 (inactive); in assay [12], -0.373 (inactive); in assay [13] it was 0.114 (inactive); in assay [14], -0.87 (inactive); in assay [16], 0.251 (inactive).

For the origin of these results see PubChem BioAssay.
